# Measurements taken from PubChem BioAssay (NCATS).
# Results filed as inconclusive are left out. Entries that show only a call come without a potency. Values without a mark were called inactive. Activity calls are given as the source filed them. Calls follow the shape of the dose curve; as a rule, active = well fitted cell-killing curve with a large enough effect; inconclusive = small, poorly fitted or top-dose-only effect, or effect the other way; inactive = flat fitted curve, though single readings scatter.
# Columns and labels:
# Tov-21-G = assay: Primary qHTS to identify gynecologic anti-cancer compounds using libraries of approved drugs and bioactive compounds (AID 1345084); settings: Gynecologic cancer cell panel viability, ATPlite luminescence, 48 h; series mostly up to 57.5 µM; also: nearly all actives have a fitted effect of over 55% in size
# Outline: (§1)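 In this quantitative HTS, cell killing is estimated from loss of ATP-dependent luciferase light. Cells see five compound concentrations over a 48 h exposure.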
# Tov112D = assay: as above; settings: Gynecologic cancer cell panel viability, ATPlite luminescence, 48 h; series mostly up to 57.5 µM
# Outline: as §1
# Potency is read from the fitted curve at half-maximal effect.
Structure (SMILES),Potency (Tov-21-G),Potency (Tov112D)
N#C[C@@H](O[C@@H]1O[C@H](CO[C@@H]2O[C@H](CO)[C@@H](O)[C@H](O)[C@H]2O)[C@@H](O)[C@H](O)[C@H]1O)c1ccccc1,inactive,inactive
Cc1cc(C(=O)CN2CCCC2)c(C)n1-c1ccc(F)cc1,inactive,inactive
CCOc1ccccc1-n1c(C(C)N2CCN(C(=O)COc3ccc(Cl)cc3)CC2)nc2ccccc2c1=O (centres undefined),6310 nM (active),–
CCCN1CCO[C@H]2c3cc(O)ccc3OC[C@@H]21,inactive,inactive
CN1[C@@H]2CC[C@H]1CC(OC(=O)C1C=Nc3ccccc31)C2 (some centres undefined),inactive,inactive
Cc1c(Cl)cccc1S(=O)(=O)Nc1nc(CC(=O)N2CCN(C)CC2)cs1,inactive,inactive
Clc1ccc(OCC2=NCCN2)cc1Cl,inactive,inactive
COCC1OC(=O)c2coc3c2C1(C)C1=C(C3=O)C2CCC(=O)C2(C)CC1O (centres undefined),inactive,inactive
CC(=O)OC1CC(O)C2(C)C(CC(OC(C)=O)C3(C)C2CCC2(C)C(c4ccoc4)C(=O)C4OC423)C1(C)C (centres undefined),inactive,inactive
Clc1ccc(N2C[C@H]3CC[C@@H](C2)N3)nn1,inactive,inactive
COc1c(C(C)C)cc2c(c1O)[C@@]1(C(=O)O)CCCC(C)(C)C1CC2 (some centres undefined),inactive,inactive
CC(=O)OC12C(O)C(C)C3(O)C4C=C(C)C(=O)C4CC(CO)=CC3C1C2(C)C (centres undefined),inactive,inactive
CC(=O)OC1CC(O)C(C)(C)C2CC(OC(C)=O)C3(C)C(CCC4(C)C(c5ccoc5)C(=O)C5OC543)C12C (centres undefined),inactive,inactive
CC(CCc1ccc(O)cc1)O[C@@H]1O[C@H](CO[C@H]2OC[C@](O)(CO)[C@H]2O)[C@@H](O)[C@H](O)[C@H]1O (some centres undefined),inactive,inactive
CC[C@H]1CN2CC[C@H]1C[C@@H]2[C@@H](O)c1ccnc2ccc(OC)cc12,inactive,inactive
CN1C(=O)c2ccccc2NC(=O)[C@]12O[C@@H]2c1ccccc1,inactive,inactive
CN1CCC[C@@H]1Cc1c[nH]c2ccc(Nc3ncccc3[N+](=O)[O-])cc12,inactive,inactive
C/C=C(\C)C(=O)OC1CC2C(C)(C)OC(=O)CC(OC(C)=O)C2(C)C2CC(OC(=O)C(C)C)C3(C)C(c4ccoc4)CC4OC43C12C (centres undefined),inactive,inactive
CCCCCOc1cc2c(cc1-c1cc(/C=C/C(=O)O)ccc1O)C(C)(C)CCC2(C)C,inactive,inactive
O=C(O)c1ccnc2cc(C(OCCN3CCCCC3)c3ccccc3Cl)[nH]c12 (centres undefined),inactive,inactive
CC1C/C=C/C(O)C(O)CC/C=C/c2cc(O)cc(O)c2C(=O)O1 (centres undefined),inactive,inactive
CC(C)(C)c1cc(C(C)(C)C)c2c(c1)C(O)(C(F)(F)F)C(=O)O2 (centres undefined),inactive,inactive
CN1CCCC1CCOC(c1cc2nccc(C(=O)O)c2[nH]1)c1ccccc1Cl (centres undefined),inactive,inactive
C=C[C@H]1[C@H](O[C@@H]2O[C@H](CO)[C@@H](O)[C@H](O)[C@H]2O)OC=C2C(=O)OCC[C@H]21,inactive,inactive
COC1CC(O[C@H]2CC[C@]3(C=O)C4CC[C@]5(C)[C@@H](C6=CC(=O)OC6)CC[C@]5(O)[C@@H]4CC[C@]3(O)C2)OC(C)C1O[C@@H]1O[C@H](CO)[C@@H](O)[C@H](O)[C@H]1O (some centres undefined),141 nM (active),100 nM (active)
CN1C(=O)N(c2ccc(C#N)c(C(F)(F)F)c2)C(=O)[C@]1(CO)c1ccccc1,inactive,inactive
CC[C@H]1CN2CC[C@H]1C[C@H]2[C@H](O)c1ccnc2ccc(OC)cc12,inactive,inactive
COc1cc(CCNCc2ccccc2O)c(OC)cc1C#N,inactive,inactive
C[C@@]12C[C@@H](c3ccoc3)OC(=O)C1CC[C@]1(C)[C@H]2[C@H]2C=C[C@]1(O)C(=O)O2 (some centres undefined),inactive,inactive
CCC1NC(=O)C2C(Cl)C(Cl)CN2C(=O)C(C(C)O)NC(=O)CC(c2ccccc2)NC(=O)C(CO)NC1=O (centres undefined),inactive,inactive
